Test results published in PubChem BioAssay (NCI).
Where “and” joins values, the source holds several entries; their conditions need not be identical. Identical values can stand only once. The panel holds about 83,000 compounds, 20% with a hit somewhere; the sample as a whole holds those more often.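 Negative percent growth values reflect cell death: -40 means 40% of the cells present at the start died, and -100 means all died.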 Values without a mark were called inactive. Calls of active or inactive are those of the source.

Each compound was assayed on MDA-MB-435 melanoma (assay: NCI-60 one-dose screen, 48 h (100 = growth as untreated, 0 = no growth, -100 = all killed)). Details: 4.75 µM.
Description: Growth inhibition of the MDA-MB-435 human Melanoma tumor cell line is measured as a screen for anti-cancer activity. Cells are grown in 96 well plates and exposed to the test compound for 48 hours. Compounds are tested at a single concentration, which is 10^-5 M for most compounds. The reported endpoint is percent growth (GI% or GIPRCNT), where numbers from 0 - 100% represent growth inhibition, and numbers from -100% - 0 represent cell death. For example, a value of 40 represents 60% growth inhibition. A value of 0 means no net growth occurred over the course of the experiment. A value of -40 indicates 40% of cells at the beginning of the experiment died by the end of the experiment. A value of -100 means all cells are dead at the end of the experiment.
NCI-60 Human Tumor Cell Lines Screen was performed using the standard one-dose NCI protocol, which is described in more detail at https://dtp.cancer.gov/discovery_development/nci-60/default.htm.
Compounds with GIPRCNT values below 10 were considered active. Activity score was based on GIPRCNT using the following formula: […]
Score is 0 for GIPRCNT values of 100 or above, 50 for GIPRCNT values of 0, and 100 for GIPRCNT values of -100.

Compound | growth
CC(=O)OCC1OC([S-])C(OC(C)=O)C(OC(C)=O)C1OC(C)=O.[Au+].c1ccc(CN2[CH-]N(Cc3ccccc3)C(c3ccccc3)=C2c2ccccc2)cc1 | 4.71% (active)

Same assay, conditions: 10 µM

Compound | growth
CC(=O)OCC1OC([S-])C(OC(C)=O)C(OC(C)=O)C1OC(C)=O.[Au+].c1ccc(CN2[CH-]N(Cc3ccccc3)C(c3ccccc3)=C2c2ccccc2)cc1 | 29.4%

Same assay, conditions: 10 µM unless noted

Compound | growth
C[C@]12CCc3sc(Nc4ccc(OC(F)(F)F)cc4)nc3C1=CC[C@@H]1[C@@H]2CC[C@]2(C)C(=O)CC[C@@H]12 | 77.6%
Cc1nc2ccccc2c(=O)n1-c1ccccc1F | 102%
CC1OC(=O)C(C(C)C)NC(=O)C(C(C)C)OC(=O)C(C(C)C)NC(=O)C(C)OC(=O)C(C(C)C)NC(=O)C(C(C)C)OC(=O)C(C(C)C)NC(=O)C(C)OC(=O)C(C(C)C)NC(=O)C(C(C)C)OC(=O)C(C(C)C)NC1=O (stereo not given) | 3.94% (active)
Cc1ccc(S(=O)(=O)n2cc([C@@]3(O)C[C@H](CSC#N)OC3=O)c3ccccc32)cc1 | 63.3%
CC1=C(C)C(=O)O[C@@H]([C@](C)(O)[C@]2(O)CC[C@@]3(O)[C@@H]4C[C@H]5O[C@]56CC=CC(=O)[C@]6(C)[C@H]4CC[C@]23C)C1 | 3.13% (active)
Cc1cc(C(C)(C)C)ccc1O | 111%
CCC(=O)C(CC(C)[N+](C)(C)C)(c1ccccc1)c1ccccc1 (stereo not given) | 104%
COc1cc(C2C3=C(CCCC3=O)N(CCO)c3cc4c(cc32)CCC4)cc(OC)c1OC (stereo not given) | 100%
N#Cc1ccc(Cl)cc1 | 117%
CO[C@@H]([CH2][Hg][O]C(=O)c1ccccc1)[C@@H]([CH2][Hg][O]C(=O)c1ccccc1)OC | 104%
CC1(C)C=Cc2c(ccc3c2[N+]([O-])=C2C3=C[C@@]34NC(=O)[C@]5(CCCN5C3=O)C[C@@H]4C2(C)C)O1 | 47.3%
CC[C@H](C)[C@H](NC(=O)CN(C)C)C(=O)N(C)[C@H](C[C@@H](OC(C)=O)c1nc(C(=O)NC23CC(C(=O)OC)(C2)C3)cs1)C(C)C | -38.9% (active)
C[C@@H]1C/C=C\C(=O)O[C@H](/C=C/C#C/C=C/C(C)(C)[C@@H](O)c2cccc(O)c2Br)[C@@H](C)/C=C/[C@H](C)C[C@H](OC(N)=O)C1 | 19.2%
O=CC1(c2ccccc2)CCN(Cc2ccccc2)CC1 | 98.5%
NC(=O)c1c(Br)c(Br)c(Br)c(Br)c1C(=O)O (tested in a mixture with another compound) | 92.5% and 102%
CNC(=O)Oc1ccc(Cl)cc1SSc1cc(Cl)ccc1OC(=O)NC | 75.5%
O=C(NC(Cl)=C(Cl)Cl)P(=O)(c1ccccc1)c1ccccc1 | 92%
C(=NC1CCCCC1)=NC1CCCCC1 | 101% and 88.4%
CCOC(=O)C1C(C=C(C)C)C1(C)C (stereo not given) | 102%

Compound | growth
COCC1OC2OC3C(COC)OC(OC4C(COC)OC(OC5C(COC)OC(OC6C(COC)OC(OC7C(COC)OC(OC8C(COC)OC(OC1C(O)C2O)C(O)C8O)C(O)C7O)C(O)C6O)C(O)C5O)C(O)C4O)C(O)C3O (stereo not given) (tested in a mixture with another compound) | 117%
CC[PH+](CC)CC.O=COC1OC([S-])C(OC=O)C(OC=O)C1OC=O.[Au+] (stereo not given) | -72.2% (active)
O=C(O)CNCP(=O)(O)O | 104%
C[C@]12CC[C@H]3[C@@H](C[C@@H]4SC(Nc5ccccc5)=N[C@@]45C/C(=N/O)CC[C@]35C)[C@@H]1CCC2=O | 51.6%
Nc1ccc(P(=O)(O)O)cc1 | 107% and 105%
CC[C@H](C)[C@H](NC(=O)c1cnccn1)C(=O)N(C)[C@H](C[C@@H](OC(C)=O)c1nc(C(=O)N[C@@H](Cc2ccccc2)C[C@H](C)C(=O)OC)cs1)C(C)C | -37.6% (active)
CCCCCCCCCCCCCCCC[N+](C)(C)Cc1ccccc1 | -58.7% (active) and -87.5% (active)
CC[C@H](C)[C@H](NC(=O)C12CC(NC)(C1)C2)C(=O)N(C)[C@H](C[C@@H](OC(C)=O)c1nc(C(=O)N[C@@H](Cc2ccccc2)C[C@H](C)C(=O)OC)cs1)C(C)C | -17.5% (active)
C/C=C(/C)C(=O)O[C@H]1CC[C@@]2(C)[C@@H]3CC[C@H]4[C@]5(O)C[C@H](O)[C@@]6(O)[C@@H](CN7C[C@@H](C)CC[C@H]7[C@@]6(C)O)[C@]5(O)C[C@@]42O[C@@]13O | 108%
Cc1cc(NC(=O)NCCCOc2ccc(N3C(N)=NC(N)=NC3(C)C)cc2Cl)ccc1S(=O)(=O)F | 27.7%
Cn1cc(-c2csc(-c3cn(CCCCN4CCOCC4)c4ccc(F)cc34)n2)c2cccnc21 | 38.1%
CC[C@H](C)[C@H](NC(=O)[C@H]1CCCCN1C)C(=O)N(C)[C@H](C(=O)NC12CC(C(=O)N[C@@H](Cc3ccccc3)C[C@H](C)C(=O)OC)(C1)C2)C(C)C | 108%
O=c1[nH]c(=O)[nH]c(=O)[nH]1 | 114%
COc1ccc2c(c1)c(-c1nc(-c3cn(C)c4ncccc34)cs1)cn2CCCCN1CCOCC1 | -83.4% (active)
O=C1c2ccccc2C(=O)N1N1CC1c1ccccc1 (stereo not given) | 102%
CC(=O)Cc1ccc2c(c1)OCO2 | 105%
COC[C@H]1OC(=O)c2coc3c2[C@@]1(C)C1=C(C3=O)[C@@H]2CCC(=O)[C@@]2(C)C[C@H]1OC(C)=O | 60.3%
C[C@]12C[C@H](c3ccoc3)OC(=O)[C@H]1CC[C@@]1(C)[C@@H]2[C@H]2C=C[C@]1(O)C(=O)O2 | 98.1%
CCOC(=O)P(=O)(OCC)OCC | 120%
